# From the supplement of paper PMC3334620
# Whole data set: some 33,000 sequences, median “E-score (-0.5 to 0.5)” near -0.043, cut for the highest 2% near 0.37. Only a selection was taken, and the highest values are over-represented in it overall.
# Target: T1, Upc2 (UniProt Q12151)
# T1 sequence: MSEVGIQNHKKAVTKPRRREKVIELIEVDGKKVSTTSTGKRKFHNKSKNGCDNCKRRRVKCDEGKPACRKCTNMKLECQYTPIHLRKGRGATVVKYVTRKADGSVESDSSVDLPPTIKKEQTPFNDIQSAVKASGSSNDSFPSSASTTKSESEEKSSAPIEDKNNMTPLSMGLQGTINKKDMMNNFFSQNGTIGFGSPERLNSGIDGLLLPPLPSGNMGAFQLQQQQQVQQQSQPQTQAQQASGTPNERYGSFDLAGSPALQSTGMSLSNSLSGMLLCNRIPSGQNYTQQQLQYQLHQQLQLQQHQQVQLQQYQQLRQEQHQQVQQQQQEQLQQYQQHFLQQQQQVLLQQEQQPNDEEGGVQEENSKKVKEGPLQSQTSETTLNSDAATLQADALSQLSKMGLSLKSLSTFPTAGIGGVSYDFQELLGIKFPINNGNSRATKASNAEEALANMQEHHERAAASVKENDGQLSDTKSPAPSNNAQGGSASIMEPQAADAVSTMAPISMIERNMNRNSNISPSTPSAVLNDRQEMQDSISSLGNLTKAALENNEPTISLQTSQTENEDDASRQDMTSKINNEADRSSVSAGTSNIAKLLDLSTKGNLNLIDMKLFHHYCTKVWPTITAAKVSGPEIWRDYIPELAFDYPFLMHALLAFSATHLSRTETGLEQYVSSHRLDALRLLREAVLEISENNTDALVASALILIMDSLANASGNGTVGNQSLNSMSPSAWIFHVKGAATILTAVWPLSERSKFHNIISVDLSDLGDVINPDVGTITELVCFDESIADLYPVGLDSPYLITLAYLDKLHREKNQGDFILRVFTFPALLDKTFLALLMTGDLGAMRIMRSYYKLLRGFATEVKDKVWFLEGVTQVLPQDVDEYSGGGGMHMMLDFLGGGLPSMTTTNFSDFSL
# Test: PBM E-score (8-mer binding enrichment) (E-score (-0.5 to 0.5)); higher = stronger / more preferred TF binding
# Conditions: protein concentration: 200 nM; construct: GST-full length
# Method: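 Universal 'all 10-mer' protein binding microarrays (Agilent AMADID 015681) probed with GST-tagged S. cerevisiae TFs (full-length or DBD) made by in vitro transcription/translation (PURExpress), about 100-200 nM. Bound TF was detected with fluorescent anti-GST. Each ungapped 8-mer (which stands for itself and its reverse complement) is scored by the PBM enrichment score (E-score), a modified Wilcoxon-Mann-Whitney statistic from -0.5 to +0.5, computed with the Universal PBM Analysis Suite. Scale: above 0.35 generally sequence-specific binding.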
row,Sequence,PBM E-score
1,AGTATGAG,-0.125
2,TAGAACCA,-0.0454
3,GCTTACGA,0.421
4,CGCGTACG,0.4
5,GTTACGGA,0.233
6,AGATAAAG,-0.0496
7,ACCGCTTC,-0.203
8,CCATACGA,0.473
9,GGGTACAA,-0.0246
10,AAACGAAA,0.46
11,CGGGGGGC,0.063
12,AAATGCAG,-0.0984
13,ATCATACC,-0.02
14,CACATACA,-0.107
15,AGAACGAT,0.342
16,GAGGGAAC,-0.0277
17,ATATACGC,0.387
18,AGCGATAT,0.206
19,CTTACAGC,-0.0579
20,GGTATGCA,-0.00862
21,GGTACGTA,0.313
22,CCTATACC,0.167
23,CATTTTTC,0.0327
24,ATGTACGC,0.187
25,AACGACGC,0.442
26,GAAAGCCA,-0.231

row,Sequence,PBM E-score
1,GTGTCCTA,-0.0178
2,ATGAGATG,-0.243
3,CGCCACCC,-0.0595
4,TAATACTA,0.105
5,TCCAGCCA,-0.231
6,ACGAAGGA,0.379
7,ACGTTAAA,0.269
8,ATCGATCG,0.136
9,TAAATTGA,-0.0257
10,GGTCGCAC,0.138
11,CGCAAACA,0.0866
12,CGTATACA,0.474
13,CCGGAACG,0.376
14,AGCTCACT,-0.138
15,CTGTCGAA,-0.181
16,GACCGTGA,-0.166
17,CTTAACGA,0.464
18,CCTTTACG,0.418
19,TCCGGGAA,-0.0708
20,CGTCGTTA,0.376
21,GAGGGGGA,-0.0209
22,GAACGAGC,0.465
23,CATGGACA,-0.178
24,AGTCGTTG,0.0644
25,AACGTACG,0.386
26,GATTCCCC,-0.214

row,Sequence,PBM E-score
1,TACGACAA,0.46
2,AGGTCGTA,0.451
3,GATCCAGA,0.0551
4,GTACGACA,0.468
5,GGGAACAA,0.0652
6,ATCCTTAC,-0.0381
7,ATCGTAGG,0.165
8,ACGTACGT,0.293
9,CACGACCG,0.00924
10,AGACCCTG,-0.259
11,AGCTCGAT,-0.0109
12,ATACGAGC,0.489
13,ATACGATA,0.472
14,AGGGAACC,-0.104
15,AACACAGA,-0.00201
16,CATGTTAA,0.0636
17,CGATCGTC,0.128
18,CGTCGTGC,0.0916
19,CTGAGCTA,-0.0866
20,GGCTTTGA,-0.0097
21,AGCGAATG,0.177
22,AACGACTG,0.389
23,CTTGGATA,-0.103
24,ATTTGCAA,0.0573
25,CCGTATCC,0.331
26,AGAGCATG,-0.17

row,Sequence,PBM E-score
1,ACTCAGTA,0.18
2,ACCTCGTG,0.2
3,CACTTCAA,-0.0335
4,CATACCAG,-0.0446
5,ATACGCAG,0.352
6,CTCGTTCC,0.479
7,ATACGGAC,0.394
8,CGTACATA,0.415
9,GACGAGTA,0.104
10,CTACGCTA,-0.04
11,ACCGATAT,0.0732
12,CTTTTATC,0.00372
13,ACTAAACA,-0.109
14,TCGCAAAA,0.216
15,AGGGGCCA,-0.215
16,GACGTTCA,0.0943
17,GCGTTTAC,0.372
18,AACGAAAG,0.383
19,GCGCTCCA,-0.195
20,CACAAGGC,-0.308
21,ATGTTTAA,0.067
22,GCTCGTGA,0.00182
23,ATCGCATA,0.318
24,CCGGGGAA,-0.23
25,GCGTTCCC,0.0703
26,ACTGTTCG,0.16

row,Sequence,PBM E-score
1,TTGACCAA,-0.179
2,CCGCTGGC,-0.258
3,AAATCTCC,-0.271
4,AACGTATG,0.239
5,ATATAATA,-0.0226
6,ACGAGTCG,0.384
7,ACGACGCT,0.361
8,ACTCGTCC,-0.141
9,AATCGTAA,0.368
10,CATACGTC,0.215
11,GCGAACCA,0.164
12,GGAGTCCC,-0.172
13,AGGACAGA,-0.347
14,ACTACGAA,0.185
15,GCCTCCCC,-0.149
16,CGCGTAGA,0.165
17,ACAGTAGC,-0.0133
18,AGCCTTGC,-0.0435
19,AAAGCAGT,-0.125
20,CCGCACTC,0.195
21,CGTAAACA,0.39
22,TACGTACA,0.341
23,GTACGGGA,0.389
24,CCGAGCTC,0.197
25,ATCGTACA,0.468
26,GAGTCGGA,-0.0556

row,Sequence,PBM E-score
1,TCAGCGGA,-0.0114
2,AAAACGAG,0.316
3,CGACCCTC,0.0606
4,ACACGAAC,0.216
5,CGGTCGGA,-0.0376
6,CACGACGA,0.126
7,ACCTGGAA,0.0285
8,CATCGTAA,0.389
9,AGGACACT,-0.364
10,ACTCGGTC,0.0379
11,CAAGATAG,-0.0974
12,CCTTACTA,0.029
13,CTTAGGCA,-0.361
14,GGATCGGA,0.0439
15,ACATTCGG,0.0333
16,ATCGTAAA,0.448
17,CGCTACGA,0.421
18,CGTACGGC,0.381
19,GCTGCAGC,-0.125
20,TCCGACCA,0.0761
21,ATACGGCG,0.43
22,ACCGAATA,0.0988
23,CTGTCGTA,0.447
24,AATACGTG,0.155
25,AATACTAG,0.00488
26,AACGAAAT,0.398

row,Sequence,PBM E-score
1,ATCGAGGG,-0.0211
2,CACAAACG,0.387
3,CGTCTATA,0.0202
4,CCCAGCCC,-0.217
5,AGTCGTAT,0.467
6,CAGTACGG,0.257
7,AAGCCCAC,-0.0729
8,CCCGTAAG,0.208
9,GGCAGGAA,-0.24
10,CTACGGTC,0.109
11,TTGCCCAA,-0.0249
12,CTGTATAA,0.156
13,GGATACCA,-0.0879
14,AGACGAAT,0.0524
15,AACCGGCT,-0.239
16,CCTCTGTA,0.0279
17,TCGGAAAA,0.234
18,CACGGCTC,-0.128
19,ATTAAACA,-0.0789
20,GGCTAACC,-0.0479
21,CATACGCA,0.313
